PubChem BioAssay (Tox21)
Activity calls are given as the source filed them. Calls come from the whole dose curve; as a rule, active = well fitted curve in the direction sought with a large enough effect in the repeat runs; inconclusive = weak or mixed curves; inactive = flat fitted curve, though single readings scatter. Positions of bridges follow the written chain, without caps; N, C: chain ends. Non-standard residues stand in square brackets, D forms with d. Residues, ends and D or L forms follow the SMILES beside them. hArg = N=C(N)NCCCC[C@H](N)C(=O)O; Mpa = O=C(O)CCS

assay: qHTS assay to test for compound auto fluorescence at 460 nm (blue) in HepG2 cells (AID 720687); details: autofluorescence 405/460 nm, 1 h; series mostly up to 91.3 µM
Source text: U.S. Tox21 Program National Center for Advancing Translational Sciences [NCATS] NIH Chemical Genomics Center [NCGC] U.S. Environmental Protection Agency [EPA] National Institutes of Environmental Health Sciences [NIEHS] National Toxicology Program [NTP] U.S. Food and Drug Administration [FDA] Tox21 Assay Overview: Compound auto fluorescence often interferes with screening of the compound library against various biological targets and signaling pathways. Some of these compounds may have fluorophoric properties. Such properties may interfere with the assay outputs resulting in false positives and/or negatives. To decrease such complications and ensure the compound activities are relevant in terms of biological response, the Tox21 10K compound library was screened for auto fluorescence. From the fluorophores used as reporter signals in our screening assays, the auto fluorescence equivalencies of compounds against three fluorophores have been evaluated: Triamterene, Fluorescein and Rose Bengal sodium for blue, green and red fluorescence, respectively. The fluorescence intensities were measured using Excitation/Emission wavelengths at 405/460nm, 485/535nm and 540/590nm for blue, green and red labels, respectively. This assay includes the blue fluorescence data.
Tox21 Assay Protocol Summary: 2,000 HepG2 cells in 5 uL of culture medium (MEM containing 10% FBS) per well were dispensed into black wall/clear bottom 1536-well plates using a Multidrop Combi Dispenser (ThermoFisher Scientific, Waltham, MA). The assay plates were incubated overnight at 37 C to allow cell attachment to the well bottom, followed by the transfer of 23 nL compound or DMSO vehicle by a pintool work station (Kalypsys , San Diego, CA). After the assay plates were incubated for 1 hr at 37 C and 5% CO2, fluorescence intensities in the assay plates were measured by an Envision (PerkinElmer, Shelton, CT) plate reader using three labels for measuring blue, green and red fluorescence at […] 460, 535 and 590 nm respectively.

**Q.** Which outcome does the source give for ONc1ccccc1 here?
**A.** The outcome was “inactive”.

**Q.** With C=CCCCC as the molecule, how does the outcome read?
**A.** Its outcome is “inactive”.

**Q.** For Cc1cccc(Cl)c1, which outcome is on record?
**A.** The outcome was “inactive”.

**Q.** Which outcome does the source give for CC/C=C\CCOC(=O)c1ccccc1O here?
**A.** The outcome was “inactive”.

**Q.** With N#CCC(=O)NN as the molecule, how does the outcome read?
**A.** The outcome was “inactive”.

**Q.** Which outcome does the source give for CCCc1ccc(O)cc1 here?
**A.** Its outcome is “inactive”.

**Q.** For O=C(O)[C@H](O)c1ccccc1, which outcome is on record?
**A.** The outcome was “inactive”.

**Q.** Which outcome does the source give for C=C(C)[C@@H]1CC=C(C)CC1 here?
**A.** Its outcome is “inactive”.

**Q.** For NCCOCCN, which outcome is on record?
**A.** The outcome was “inactive”.

**Q.** With O=C1OCCO1 as the molecule, how does the outcome read?
**A.** The outcome was “inactive”.

**Q.** For CC(=O)C1C(=O)C=C(C)OC1=O (stereo not given), which outcome is on record?
**A.** The outcome was “inactive”.

**Q.** With CCCCCc1cccc(=O)o1 as the molecule, how does the outcome read?
**A.** Its outcome is “inactive”.

**Q.** For CCCCOC(=O)[C@H](C)O, which outcome is on record?
**A.** The outcome was “inactive”.

**Q.** For CC1(C)Oc2ccc(C#N)cc2[C@@H](N2CCCC2=O)[C@@H]1O, which outcome is on record?
**A.** Its outcome is “inactive”.

**Q.** With Cc1ccc(N)cc1S(=O)(=O)O as the molecule, how does the outcome read?
**A.** Its outcome is “inactive”.

**Q.** Which outcome does the source give for NC(=O)[C@@H]1CSSCCC(=O)N[C@@H](CCCCN=C(N)N)C(=O)NCC(=O)N[C@@H](CC(=O)O)C(=O)N[C@@H](Cc2c[nH]c3ccccc23)C(=O)N2CCC[C@H]2C(=O)N1 ([Mpa][hArg]GDWPC-NH2; disulfide 1-7) here?
**A.** The outcome was “inactive”.

**Q.** With OCC1CCC(CO)CC1 (stereo not given) as the molecule, how does the outcome read?
**A.** The outcome was “inactive”.

**Q.** Which outcome does the source give for C/C(CC(C)C)=N\O here?
**A.** Its outcome is “inactive”.

**Q.** For CO[C@@]1(NC(=O)Cc2cccs2)C(=O)N2C(C(=O)O)=C(COC(N)=O)CS[C@@H]21, which outcome is on record?
**A.** The outcome was “inactive”.

**Q.** For O=Cc1cc2ccccc2o1, which outcome is on record?
**A.** The outcome was “inactive”.

**Q.** With C#CCN[C@@H]1CCc2ccccc21 as the molecule, how does the outcome read?
**A.** The outcome was “inactive”.

**Q.** For COC(=O)CCCCC(=O)O, which outcome is on record?
**A.** The outcome was “inactive”.

**Q.** Which outcome does the source give for Cc1c(C(=O)c2c[nH]n(C)c2=O)ccc(S(C)(=O)=O)c1C1=NOCC1 here?
**A.** Its outcome is “inactive”.

**Q.** Which outcome does the source give for Fc1ccccc1 here?
**A.** The outcome was “inactive”.

**Q.** With CCCCCCCCCOC(=O)c1ccccc1C(=O)OCCCCCCCCC as the molecule, how does the outcome read?
**A.** The outcome was “inactive”.

**Q.** With CCc1occc(=O)c1O as the molecule, how does the outcome read?
**A.** The outcome was “inactive”.

**Q.** For CC(C)(CO)C(O)C(=O)NCCCO (stereo not given), which outcome is on record?
**A.** The outcome was “inactive”.

**Q.** With CC(=O)O[C@@H]1CC2CCC1(C)C2(C)C (stereo not given in full) as the molecule, how does the outcome read?
**A.** Its outcome is “inactive”.

**Q.** For CC(C)OC(=O)OCOP(=O)(CO[C@H](C)Cn1cnc2c(N)ncnc21)OCOC(=O)OC(C)C, which outcome is on record?
**A.** Its outcome is “inactive”.

**Q.** Which outcome does the source give for CC(=O)O[C@H]1C[C@@H]2CC[C@@]1(C)C2(C)C here?
**A.** Its outcome is “inactive”.

**Q.** Which outcome does the source give for COc1cc2c(cc1OC)C(=O)C(CC1CCN(Cc3ccccc3)CC1)C2 (stereo not given) here?
**A.** The outcome was “inactive”.

**Q.** For OC[C@H]1O[C@@H](O[C@@H]2[C@@H](CO)O[C@](O)(CO)[C@H]2O)[C@H](O)[C@@H](O)[C@H]1O, which outcome is on record?
**A.** The outcome was “inactive”.

**Q.** Which outcome does the source give for CC1=C(C(=O)O)N2C(=O)[C@@H](NC(=O)[C@H](N)c3ccccc3)[C@H]2SC1 here?
**A.** The outcome was “inactive”.

**Q.** With C/C=C(\C)C(C)=O as the molecule, how does the outcome read?
**A.** The outcome was “inactive”.

**Q.** Which outcome does the source give for CC(C)C1OCCN1CCOC(=O)NCCCCCCNC(=O)OCCN1CCOC1C(C)C (stereo not given) here?
**A.** Its outcome is “inactive”.

**Q.** With CCO[Si](CC)(OCC)OCC as the molecule, how does the outcome read?
**A.** The outcome was “inactive”.

**Q.** With CSc1cnccn1 as the molecule, how does the outcome read?
**A.** The outcome was “inactive”.

**Q.** Which outcome does the source give for OCC1(CO)COCOC1 here?
**A.** Its outcome is “inactive”.

**Q.** With O=C(O)CSCC(=O)NC1CCSC1=O (stereo not given) as the molecule, how does the outcome read?
**A.** Its outcome is “inactive”.

**Q.** For N[C@@H](Cc1ccc(O)cc1)C(=O)O, which outcome is on record?
**A.** The outcome was “inactive”.
